Source: ChEMBL document CHEMBL4296183, “CO-ADD screening of NIH NCI Natural Product Set III” (2020)

What follows are compounds tested on Staphylococcus aureus (assay: Antibacterial activity against Staphylococcus aureus MRSA ATCC 43300 (CO-ADD:GP_020); MIC in CAMBH media using NBS plates, by Resazurin F(560/590)). Conditions: Concentration 20 uM, ASSAY_TEST Inhibition of Bacterial Growth, detection method Resazurin, Fluorescence (ex560/em590), MEDIA CAMHB, plate type 384well, CORNING #3640, time 18 hr.
Type: functional
With `CC(=O)O.COc1ccc2c(=O)oc3c(OC)cc(CCN(C)C)c4c(=O)oc1c2c34` the Inhibition was 18.21%. `CC1=C2[C@H]3OC(=O)[C@@H](C)[C@@H]3CC[C@@]2(C)C=C/C1=N\O` gave an Inhibition of 19.54%. In the case of `COC1/C=C\C=C(/C)C(=O)NC2=CC(=O)C(N)=C(CC(C)CC(OC)C(O)C(C)/C=C(\C)C1OC(N)=O)C2=O` (stereo not given), the Inhibition is reported as 2.59%. For `COc1cc([C@@H]2c3cc4c(cc3[C@@H](OC3OC5CO[C@@H](c6cccs6)OC5C(O)C3O)[C@H]3COC(=O)[C@H]23)OCO4)cc(OC)c1O` (stereo not given in full), the Inhibition was 7.05%. For `O=c1oc2c(O)c(O)cc3c(=O)oc4c(O)c(O)cc1c4c23` [ELLAGIC ACID], the Inhibition was -17.94%. `O=C1c2cc(O)c(O)cc2O[C@H](c2ccc(O)c(O)c2)[C@H]1O` was tested, and the Inhibition was 16.46%. With `COC(=O)NC1C(C)OC(OC2C/C=C(/C)C3C=CC4C(OC5CC(OC6CCC(OC7CC(O)C(OC8CCC(O)C(C)O8)C(C)O7)C(C)O6)C(OC(C)=O)C(C)O5)C(C)CC(C)C4C3(C)/C(O)=C3/C(=O)OC4(CC(C=O)=CC(O)C4/C=C\2C)C3=O)CC1(C)[N+](=O)[O-]` (stereo not given) the Inhibition was -21.61%. For `COc1ccc(C2CC(=O)c3c(O)cc(OC4OC(CO)C(O)C(O)C4OC4OC(C)C(O)C(O)C4O)cc3O2)cc1O` (stereo not given), the Inhibition was 15.96%. With `CCC1NC(=O)C(NC(=O)c2ncccc2O)C(C)OC(=O)C(c2ccccc2)NC(=O)C2CC(=O)CCN2C(=O)C(Cc2ccccc2)N(C)C(=O)C2CCCN2C1=O` (stereo not given) the Inhibition was 3.19%. In the case of `CC1(C)CCCC2(C)C3=C(CCC12)C(=O)OC3` (stereo not given), the Inhibition is reported as 10.53%. In the case of `CN1CCc2cc3c(cc2C(=O)Cc2ccc4c(c2C1)OCO4)OCO3.Cl` [PROTOPINE HYDROCHLORIDE], the Inhibition is reported as 14.82%. Work on `CCCCCc1cc(O)cc2c1Oc1cc(O)cc(C(=O)CCCC)c1C(=O)O2` yielded an Inhibition of 23.6%. Compound `Cc1cc2nc3[nH]c(=O)[nH]c(=O)c3nc2cc1C` [LUMICHROME] has an Inhibition of 0.69%. In the case of `CC(C)=CCc1c2c(c3occ(-c4ccc(O)c(O)c4)c(=O)c3c1O)C=CC(C)(C)O2` [POMIFERIN], the Inhibition is reported as 6.8%. `COC(=O)[C@]1(C)CCC[C@]2(C)C3=CC(=O)[C@@]4(C(C)C)O[C@H]4[C@]3(O)CC[C@@H]12` showed an Inhibition of 16.23%. With `COc1ccc2c(c1OC)C(=O)O[C@@H]2[C@H]1c2c(cc3c(c2OC)OCO3)CCN1C` [NOSCAPINE] the Inhibition was 1.91%. `CCCCCCCCCCCCCCCC(=O)O[C@@H]1[C@@H](C)[C@@]2(O)[C@@H](C=C(CO)C[C@]3(O)C(=O)C(C)=C[C@@H]23)[C@H]2[C@]1(OC(C)=O)[C@]2(C)CO` showed an Inhibition of 18.67%. `CC[C@]1(O)C[C@H]2CN(CCc3c([nH]c4ccccc34)[C@@](C(=O)OC)(c3cc4c(cc3OC)N(C=O)[C@H]3[C@@](O)(C(=O)OC)[C@H](OC(C)=O)[C@]5(CC)C=CCN6CC[C@]43[C@@H]65)C2)C1.O=S(=O)(O)O` [VINCRISTINE SULFATE] gave an Inhibition of -14.43%. With `O=C(O)CCCCCCC[C@@H](O)[C@@H](O)CCCCCCO` the Inhibition was 20.06%. `COC(=O)C1C(O)CCC2CN3CCc4c([nH]c5ccccc45)C3CC21` (stereo not given) showed an Inhibition of 7.76%. `C=C1C(=O)O[C@@H]2[C@H]3O[C@]3(C)CC/C=C(\C)CC[C@@H]12` was tested, and the Inhibition was -12.66%. For `CCCCCCCCCCCCCCCCCCOCC(O)CO` (stereo not given) [BATILOL], the Inhibition was 16.14%. Work on `C=C1C(=O)OC2CC1C(O)C/C(C)=C/CC/C(C)=C/C(O)CC2C` (stereo not given) yielded an Inhibition of 8.79%. `CC(C)=CC(=O)OC1C2C(C)C(=O)OC2C(O)C(C)C2C=CC(=O)C21C` (stereo not given) was tested, and the Inhibition was 8.65%. `CC(=O)CCCCn1c(=O)c2c(ncn2C)n(C)c1=O` [PENTOXIFYLLINE] gave an Inhibition of 0.21%.
